# Screen size: about 64,000 compounds; about 2,200 (3.4%) were called active.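 How the source made its calls: active means calcium fluorescence response, raw or row-and-column corrected B-score, differing from the plate sample mean either way at a set confidence level, mostly lower; inactive means the rest.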 Only a selection was taken, and actives are over-represented in it overall.
# Biological target: Muscarinic acetylcholine receptor M1 (Rattus norvegicus) (UniProt P08482)
# Assay: antagonists of rat M1 muscarinic receptor (AID 628)
# Details: CHO-M1 cells, Fluo-4 calcium, ACh EC80 antagonist mode; at 10 µM; hits give low values
# Chain of Muscarinic acetylcholine receptor M1 (Rattus norvegicus) (P08482 whole entry, looked up): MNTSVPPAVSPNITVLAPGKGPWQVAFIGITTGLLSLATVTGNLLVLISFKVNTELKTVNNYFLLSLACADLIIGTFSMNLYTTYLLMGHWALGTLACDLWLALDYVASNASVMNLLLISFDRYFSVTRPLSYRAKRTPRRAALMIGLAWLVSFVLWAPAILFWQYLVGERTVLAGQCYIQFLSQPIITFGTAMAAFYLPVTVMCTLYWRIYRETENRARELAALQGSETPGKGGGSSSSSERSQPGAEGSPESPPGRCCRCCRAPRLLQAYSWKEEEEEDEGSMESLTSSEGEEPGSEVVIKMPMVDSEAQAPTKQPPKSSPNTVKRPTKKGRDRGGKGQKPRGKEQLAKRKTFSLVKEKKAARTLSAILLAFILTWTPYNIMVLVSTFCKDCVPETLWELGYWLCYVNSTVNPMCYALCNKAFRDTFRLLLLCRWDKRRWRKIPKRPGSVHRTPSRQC
row,Compound,B-score
1,Cc1nc2ccccc2c2oc(C(=O)NCCCN3CCC(C)CC3)cc12,-6.51 (active)
2,COC(=O)C(NC(C)=O)(Nc1nc2c(s1)CCCC2)C(F)(F)F (stereo unspecified),0.181 (inactive)
3,c1ccc(-n2ncc(-c3nn[nH]n3)n2)cc1,2.54 (inactive)
4,COC(=O)C(C)Sc1ccc2nnc(-c3cccc(F)c3)n2n1 (stereo unspecified),-0.0277 (inactive)
5,O=c1c2ccccc2oc2nc3n(c(=O)c12)CCCS3,0.0394 (inactive)
6,CC(=O)N1C(=O)C2(Nc3ccccc3N2)c2ccccc21,-0.00551 (inactive)
7,COc1ccccc1Cc1nc(-c2ccc(C)cc2)no1,0.115 (inactive)
8,COc1ccc(S(=O)(=O)Nc2c(C)n(C)n(-c3ccccc3)c2=O)cc1,2.26 (active)
9,O=C(CSc1nc2ccccc2[nH]1)c1cccs1,0.722 (inactive)
10,O=c1/c(=C/c2ccc(CNS(=O)(=O)c3ccccc3)o2)sc2n1CCN=2,-1.07 (inactive)
11,O=C(O)c1cc(S(=O)(=O)N2CCCCCC2)c(Cl)cc1Cl,-0.939 (inactive)
12,CC1=Nn2c(nnc2-c2ccccc2)SC1,-3.94 (active)
13,Cc1ccc2nc(NC3=NCN(CCc4ccccc4)CN3)nc(C)c2c1,-5.98 (active)
14,Cc1ccc(C)n1-c1ccncc1,-0.0105 (inactive)
15,COc1ccc(F)cc1S(=O)(=O)Nc1ccc2c(c1)OCO2,0.86 (inactive)
16,CCCCOC(=O)c1[nH]c(C)c(C(=O)OC)c1C,1.78 (active)
17,Cc1[nH]c2ccccc2c1C(=O)CSCC(=O)O,-0.627 (inactive)
18,COc1ccc(NC(C)=O)cc1NC(=O)CN1CCN(C2c3ccccc3-c3ccccc32)CC1,0.0245 (inactive)
19,CC(=O)N1CCN(c2cccc(C)c2C)CC1,0.482 (inactive)
20,CCOc1ccccc1C1C(C(=O)OC)=CN(C)C=C1C(=O)OC,0.428 (inactive)
21,Nc1ccc(-n2nncc2-c2ccco2)cc1,0.0134 (inactive)
22,O=S(=O)(c1ccc(OCC(O)CN2CCN(c3ccccc3Cl)CC2)cc1)N1CCOCC1 (stereo unspecified),-1.73 (active)
23,O=C(Nc1nnc(-c2ccc(Cl)cc2)o1)c1ccccc1Br,0.257 (inactive)
24,c1ccc(CCN2CN=C(Nc3nc4ccccc4o3)NC2)cc1,0.0039 (inactive)

row,Compound,B-score
1,CCS(=O)(=O)n1nc(-c2ccc(OC)cc2)nc1SC,0.364 (inactive)
2,COC(=O)CNC(=O)c1ccc2c(c1)S(=O)(=O)c1ccccc1C2=O,-0.0488 (inactive)
3,Cc1ccc(C(C(=O)NC2CCCC2)N(Cc2ccco2)C(=O)CCC(=O)Nc2ccccn2)cc1 (stereo unspecified),-0.0611 (inactive)
4,C=CCSc1nc2ccccc2[nH]1,-3.2 (active)
5,O=C1c2ccncc2C(=O)N1C1CCCCC1,-0.0556 (inactive)
6,CC1(C)Cc2c(sc3nc4n(c(=N)c23)CCCCC4)CO1,-2.66 (active)
7,COCCn1c(SCC(=O)Nc2cc(Cl)ccc2OC)nc2c(c1=O)SC(C)C2 (stereo unspecified),-2.72 (active)
8,CSC1=NCCN1C(=O)c1ccc(S(=O)(=O)N2CCOCC2)cc1,-0.648 (inactive)
9,CC1(C)CN=C(N2CCN(c3ncnc4sc5c(c34)CCCC5)CC2)S1,-3.91 (active)
10,CCOc1cccc(C(=O)Nc2cccnc2)c1,1.02 (inactive)
11,O=C(c1ccc(S(=O)(=O)N2CCOCC2)cc1)N1CCN(c2ccccc2)CC1,-2.93 (active)
12,O=C(CSc1nnnn1-c1ccc2c(c1)CCC2)Nc1ccc2c(c1)OCCO2,-1.02 (inactive)
13,Cc1cc(C)cc(NC(=O)C2CCN(c3nc(C)cc(C)n3)CC2)c1,0.673 (inactive)
14,CC[C@]1(O)C[C@@H]2CN(CCc3c([nH]c4ccccc34)[C@@](C(=O)OC)(c3cc4c(cc3OC)N(C)[C@H]3[C@@](O)(C(=O)OC)[C@H](OC(C)=O)[C@]5(CC)C=CCN6CC[C@]43[C@@H]65)C2)C1,-0.431 (inactive)
15,CC(=O)c1c(N2CCOCC2)nc(=S)n(-c2cc(C)ccc2C)c1C,-0.429 (inactive)
16,CCC/C(O)=C1\C(=O)CC(C)(C)CC1=Nc1ccccc1OC,-1.93 (active)
17,Cc1cc(NC(=O)CCC2COc3ccccc3O2)no1 (stereo unspecified),-0.711 (inactive)
18,COC(=O)c1cc(Cl)c(NC(=O)c2ccco2)cc1OC,0.0739 (inactive)
19,COc1ccc(OC)c(NC(=O)Cn2c(=O)oc3ccccc32)c1,-0.343 (inactive)
20,CCOc1cc(C)c(Cl)cc1S(=O)(=O)n1nnc2ccccc21,0.583 (inactive)
21,CCOc1ccc(C(=O)Nc2cc(OC)ccc2OC)cc1,0.223 (inactive)
22,CCCCC(CCC(=O)Nc1ccc(C(=O)OCC)cc1)C(=O)O (stereo unspecified),0.867 (inactive)
23,Cn1c(SCc2nc3ccccc3s2)nnc1-c1ccc2c(c1)OCO2,0.0691 (inactive)
24,CCOc1ccccc1NC(=O)C1CCC(CNc2c(N3CCOCC3)c(=O)c2=O)CC1 (stereo unspecified),0.744 (inactive)

row,Compound,B-score
1,CCOc1ccccc1N=C1NC(=O)CS1,0.266 (inactive)
2,CC(C)CNS(=O)(=O)c1ccc(OCC(=O)Nc2ccc3c(c2)OCO3)c(Cl)c1,0.138 (inactive)
3,CC(C)OCCCNc1nc2c(c(=O)n(Cc3ccccc3F)c(=O)n2C)n1C,-0.366 (inactive)
4,COc1ccccc1N=C1SC(C)CN1C(=O)C1CCC1 (stereo unspecified),0.0033 (inactive)
5,CC1CN(c2cc(=O)n(Cc3ccc(F)cc3)c(=O)[nH]2)CC(C)O1 (stereo unspecified),-0.0281 (inactive)
6,CSc1nnc2c(n1)OC(c1cn(C)c3ccccc13)N(C(C)=O)c1ccccc1-2 (stereo unspecified),-0.0695 (inactive)
7,Cc1c(C)c2cc3c4c(oc3c(C)c2oc1=O)CCCC4,-2.52 (active)
8,OC(COc1cccc2ccccc12)CN1CCN(c2ccccn2)CC1 (stereo unspecified),-0.255 (inactive)
9,O=C(c1cnn2ccccc12)N1CCc2ccccc21,-0.297 (inactive)
10,CC1CCCN(Cc2nc3c(c(=O)n(C)c(=O)n3C)n2Cc2cccc3ccccc23)C1 (stereo unspecified),0.779 (inactive)
11,O=C(CS(=O)(=O)c1cn(Cc2ccc(Cl)cc2)c2ccccc12)N1CCOCC1,0.274 (inactive)
12,Cc1ccc(C)c(N(CC(=O)NCc2ccco2)C(=O)CCC(=O)Nc2ccccn2)c1,0.211 (inactive)
13,Cc1ccc(-c2noc(CN3CCN(Cc4ccccc4)CC3)n2)cc1,-0.779 (inactive)
14,CCOC(=O)N1CC=C2C(C#N)=C(N)C(C#N)(C#N)[C@H](c3cccs3)[C@H]2C1,0.673 (inactive)
15,CCCCN=C(N)/C(C(=O)OCC)=C(\O)c1ccc(OC)cc1,0.0185 (inactive)
16,Cc1ccc(C(c2sc3nc(C)nn3c2O)N2CCN(c3ccccc3)CC2)cc1 (stereo unspecified),0.39 (inactive)
17,Fc1ccccc1C(c1nnnn1Cc1ccc2c(c1)OCO2)N1CCN(Cc2ccccc2)CC1 (stereo unspecified),0.889 (active)
18,CCOC(=O)c1cccc(NC(=O)CN(c2ccc(C)cc2)S(=O)(=O)c2c(C)noc2C)c1,-0.345 (inactive)
19,Cn1c(=O)[nH]c(=O)c2c1nc(CN1CCN(c3ccccc3F)CC1)n2CCc1ccccc1,-0.0585 (inactive)
20,Cc1nc2sc(C(c3ccco3)N3CCC4(CC3)OCCO4)c(O)n2n1 (stereo unspecified),0.231 (inactive)
21,N#CC(C(=O)c1ccc(S(=O)(=O)N2CCCCCC2)cc1)c1nc2ccccc2[nH]1 (stereo unspecified),-4.04 (active)
22,Cn1c(=NC(=O)CSCC(=O)N2CCOCC2)sc2ccccc21,0.949 (inactive)
23,COc1ccccc1N(CC(=O)N1CCCCC1)S(=O)(=O)c1ccccc1,-0.874 (inactive)
24,COc1cc(-c2nc(S(=O)(=O)c3ccc(Cl)cc3)c(N(C)C)o2)cc(OC)c1OC,0 (inactive)

row,Compound,B-score
1,CCOC(=O)C(CC)Sc1ncnc2c1nnn2-c1ccc(F)cc1 (stereo unspecified),0.284 (inactive)
2,O=C(CSc1nnnn1C1CCCC1)Nc1ccc2c(c1)OCCO2,-1.53 (inactive)
3,CCOC(=O)N1CCC(NC(=O)COc2cc(=O)n(C)c3ccccc23)CC1,0.854 (inactive)
4,CCn1c(=O)cc(OCC(=O)NCCCN2CCN(c3cccc(Cl)c3)CC2)c2ccccc21,-2.45 (active)
5,Cc1cc(C)c2nc(SCCC#N)nc(C)c2c1,-0.0173 (inactive)
6,COc1cc2cc(CN(CCN3CCCC3)C(=O)Nc3ccccc3Cl)c(=O)[nH]c2cc1OC,-0.424 (inactive)
7,CCOC(=O)CCc1c(C)c(C#N)c2[nH]c3ccccc3n2c1=O,-0.0991 (inactive)
8,CCC1C(C#N)=C(SC)NC2=C1C(=O)CC(C)(C)C2 (stereo unspecified),-0.0322 (inactive)
9,COc1ccc(C(C)=O)cc1COC(=O)Cn1cnc2ccccc2c1=O,0.139 (inactive)
10,O=C(CCN1C(=O)COc2ccccc21)NCCCN1CCN(c2ccc(F)cc2)CC1,-2.15 (active)
11,COc1cc(C2C(C(=O)Nc3ccc(F)cc3)=C(C)Nc3nc(CCCO)nn32)cc(OC)c1OC (stereo unspecified),0.464 (inactive)
12,Fc1ccc2[nH]c3c(N4CCSCC4)ncnc3c2c1,-2.69 (active)
13,O=C(Nc1cccc(F)c1)c1ccc(S(=O)(=O)N2CCCC2)cc1,-0.622 (inactive)
14,COc1ccc(-c2nn3c(-c4ccccc4)nnc3s2)cc1OC,-1.59 (inactive)
15,Cc1cccn2c(=O)c3cc(C(=O)N4COCC4(C)C)n(C)c3nc12,-0.585 (inactive)
16,COc1ccc(NC(=O)Nc2cccc3cccnc23)cc1,-0.447 (inactive)
17,O=C(CSc1nnc(-c2cccs2)n1Cc1ccco1)c1ccc2c(c1)OCO2,0.219 (inactive)
18,Cc1ccc(OCC(O)CN2CCN(CC(O)COc3ccc(C)cc3Cl)CC2)c(Cl)c1 (stereo unspecified),0.987 (inactive)
19,CC(C[N+](C)(C)C)OC(N)=O (stereo unspecified),-15 (active)
20,Cn1nc(-c2ccc(Cl)cc2)c2cc(C(=O)NCc3ccco3)sc21,0.443 (inactive)
21,CCOc1ccc(C(=O)Nc2ccncc2)cc1,0.109 (inactive)
22,CC(=O)Nc1cccc(NC(=O)c2c(-c3ccccc3)noc2C)c1,0.424 (inactive)
23,CC(=O)Nc1ccc(-c2cn3cccnc3n2)cc1,-0.0342 (inactive)
24,Cc1nn(CC(=O)Nc2ccc3c(c2)nc(CN2CCCCC2)n3C)c(=O)c2ccccc12,-0.553 (inactive)

# Reference: PubChem BioAssay AID628 (Vanderbilt High Throughput Screening Facility, 2007)
